# In PubChem BioAssay (Tox21):
# A number with no mark means an inactive call. Inconclusive results are not listed. Entries that show only a call come without a potency. Activity calls are given as the source filed them. Unless noted, calls come from the whole dose curve; as a rule, active = well fitted curve in the direction sought with a large enough effect in the repeat runs; inconclusive = weak or mixed curves; inactive = no such curve, though single readings can be large; an effect the other way counts as inactive or inconclusive.
# Key:
# [1] = qHTS assay to identify small molecule antagonists of the sonic hedgehog signaling (Shh) pathway (AID 1259369; calls by dose curve; note: nearly all actives have a fitted effect of over 45% in size; note: potency is the fitted concentration of half-maximal effect)
# Procedure, shortened: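 Antagonist mode: compound added to 3T3 Gli1-Luc cells followed by conditioned-medium stimulation, 24 h at 37 C, 5% CO2. Inhibition taken as loss of Gli1-driven luciferase luminescence.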
# [2] = qHTS assay to identify small molecule agonists of the androgen receptor (AR) signaling pathway in the presence of an antagonist - cell viability counter screen (AID 1259379); note: nearly all actives have a fitted effect of over 25% in size; note: potency is the fitted concentration of half-maximal effect;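 for activity change, negative = cytotoxicity: MDA-kb2 human breast cancer cells carrying an MMTV luciferase reporter; series mostly up to about 92 µM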
# Procedure, shortened: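 Cytotoxicity counter-screen run in the same wells as the nilutamide-challenged (3.0 µM final) AR agonist assay in MDA-kb2 cells. Compounds tested at 15 concentrations for 16 h, 37 °C without CO2; CellTiter-Fluor fluorescence read.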
# [3] = qHTS assay to identify small molecule agonists of the estrogen receptor beta (ER-beta) signaling pathway - cell viability counter screen (AID 1259380); note: nearly all actives have a fitted effect of over 30% in size
# Procedure, shortened: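 Cell viability counter screen: CellTiter-Glo luminescence (30 min, room temperature) measured in the same wells as the beta-lactamase readout, after 16 hr compound exposure at 37C of ER-beta-bla HEK293T cells in 2% charcoal-stripped FBS medium.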
# [4] = qHTS assay to identify small molecule antagonists of the estrogen receptor beta (ER-beta) signaling pathway - cell viability counter screen (AID 1259382);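 note: HEK293T cells carrying ER-beta-UAS-bla reporter stimulated with estradiol; series mostly up to about 92 µM; nearly all actives have a fitted effect of over 55% in size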
# Procedure, shortened: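 Cytotoxicity was measured in the same wells by CellTiter-Glo luminescence after 30 min at room temperature. Cells were ER-beta-bla HEK293T in charcoal-stripped serum, given compound together with 1 nM E2 and incubated 16 h at 37C.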
# [5] = target: Estrogen receptor (Homo sapiens) (UniProt P03372); experiment: qHTS assay to identify small molecule agonists of the estrogen receptor alpha (ER-alpha) signaling pathway in the presence of an antagonist (AID 1259383; calls by dose curve; note: top concentration of the series differs between compounds; nearly all actives have a fitted effect of over 15% in size)
# Chain of Estrogen receptor (Homo sapiens) (P03372 whole entry, looked up): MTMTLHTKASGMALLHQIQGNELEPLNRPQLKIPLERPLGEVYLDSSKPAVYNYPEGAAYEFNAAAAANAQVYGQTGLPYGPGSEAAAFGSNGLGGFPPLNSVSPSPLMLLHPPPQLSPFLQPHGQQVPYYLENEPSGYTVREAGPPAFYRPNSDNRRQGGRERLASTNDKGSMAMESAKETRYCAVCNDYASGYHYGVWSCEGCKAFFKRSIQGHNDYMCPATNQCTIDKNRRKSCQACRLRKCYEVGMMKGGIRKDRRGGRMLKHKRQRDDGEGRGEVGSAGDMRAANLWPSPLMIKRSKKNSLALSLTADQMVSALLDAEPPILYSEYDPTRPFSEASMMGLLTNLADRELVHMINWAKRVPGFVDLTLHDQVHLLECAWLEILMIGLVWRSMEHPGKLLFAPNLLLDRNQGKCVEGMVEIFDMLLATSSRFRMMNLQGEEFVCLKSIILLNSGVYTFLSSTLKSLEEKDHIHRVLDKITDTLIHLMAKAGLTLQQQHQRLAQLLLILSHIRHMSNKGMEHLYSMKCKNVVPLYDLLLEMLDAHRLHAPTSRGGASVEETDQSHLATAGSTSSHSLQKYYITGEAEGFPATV
# Procedure, shortened: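 Agonist-mode confirmation run in the presence of 10.0nM (final) ICI-182,780 antagonist. The reporter was ERE-driven luciferase in VM7Luc4E2 cells, grown in charcoal-stripped serum. Cells were exposed to 15-concentration compound series for 22hr, then ONE-Glo luminescence was read.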
# [6] = qHTS assay to identify small molecule agonists of the estrogen receptor alpha (ER-alpha) signaling pathway in the presence of an antagonist - cell viability counter screen (AID 1259386); note: nearly all actives have a fitted effect of over 30% in size; note: potency is the fitted concentration of half-maximal effect; for activity change, negative = cytotoxicity: series mostly up to about 92 µM
# Procedure, shortened: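 Compounds tested at 15 concentrations for 22 h at 37C alongside 10.0nM (final) ICI-182,780 antagonist, in VM7Luc4E2 cells grown in phenol red-free, charcoal-stripped medium. Viability read by CellTiter-Fluor fluorescence after 1 h reagent incubation.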
# [7] = target: Progesterone receptor (Homo sapiens) (UniProt P06401); experiment: qHTS assay to identify small molecule agonists of the progesterone receptor (PR) signaling pathway (AID 1346784; calls by dose curve; note: nearly all actives have a fitted effect of over 30% in size)
# Chain of Progesterone receptor (Homo sapiens) (P06401 whole entry, looked up): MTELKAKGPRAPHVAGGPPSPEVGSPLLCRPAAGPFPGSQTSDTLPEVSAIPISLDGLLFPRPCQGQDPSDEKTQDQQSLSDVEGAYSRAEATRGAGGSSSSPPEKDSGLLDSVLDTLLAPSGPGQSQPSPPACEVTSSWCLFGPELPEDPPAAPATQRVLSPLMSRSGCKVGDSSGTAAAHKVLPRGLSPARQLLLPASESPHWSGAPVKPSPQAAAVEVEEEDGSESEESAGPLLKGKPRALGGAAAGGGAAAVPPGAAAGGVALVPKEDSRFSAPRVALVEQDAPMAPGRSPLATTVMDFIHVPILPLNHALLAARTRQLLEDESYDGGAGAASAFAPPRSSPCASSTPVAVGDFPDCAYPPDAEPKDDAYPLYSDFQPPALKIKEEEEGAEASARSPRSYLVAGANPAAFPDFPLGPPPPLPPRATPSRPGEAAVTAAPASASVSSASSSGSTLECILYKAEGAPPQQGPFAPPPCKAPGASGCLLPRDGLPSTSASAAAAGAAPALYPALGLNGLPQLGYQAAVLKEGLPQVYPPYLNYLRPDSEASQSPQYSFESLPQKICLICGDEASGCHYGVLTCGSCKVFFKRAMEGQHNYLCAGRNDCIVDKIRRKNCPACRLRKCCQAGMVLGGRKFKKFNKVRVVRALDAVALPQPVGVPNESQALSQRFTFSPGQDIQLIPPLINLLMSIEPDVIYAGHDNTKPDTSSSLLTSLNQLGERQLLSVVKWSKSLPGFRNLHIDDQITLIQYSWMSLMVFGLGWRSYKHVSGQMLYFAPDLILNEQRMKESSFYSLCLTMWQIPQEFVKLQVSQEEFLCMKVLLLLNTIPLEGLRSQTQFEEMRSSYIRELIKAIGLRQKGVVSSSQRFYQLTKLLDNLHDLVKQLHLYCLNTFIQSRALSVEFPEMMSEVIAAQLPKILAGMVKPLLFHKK
# Procedure, shortened: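 Seed PR-UAS-bla HEK 293T cells (2% charcoal-stripped FBS), incubate 6 hr at 37C; add compounds in DMSO, 16 hr at 37C; add LiveBLAzer B/G substrate, 2 hr RT; read fluorescence intensity.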
# [8] = target: Progesterone receptor (Homo sapiens) (UniProt P06401); experiment: qHTS assay to identify small molecule antagonists of the progesterone receptor (PR) signaling pathway (AID 1346795; active = well fitted inhibition curve with a large enough effect in the signal ratio in the repeat runs, not every such curve was filed as active; the % refers to the signal ratio; note: potency is the fitted concentration of half-maximal effect)
# Procedure, shortened: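 Screening used a GripTite HEK293T line with PR-responsive UAS-beta-lactamase. Cells were challenged with compound in the presence of 1 nM R5020 final for 16 hr at 37C; B/G FRET substrate, 2 hr room temperature, fluorescence.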
# [9] = qHTS assay to identify small molecule antagonists of the progesterone receptor (PR) signaling pathway - cell viability counter screen (AID 1346798); note: series mostly up to about 92 µM; nearly all actives have a fitted effect of over 50% in size
# Procedure, shortened: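 Measures cytotoxicity in parallel with the PR antagonist reporter read: HEK293T PR-UAS-bla cells get compound and R5020 for 16 hr, and remaining viable cells are quantified by CellTiter-Glo luminescence.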
# [10] = qHTS assay to identify small molecule agonists of the progesterone receptor (PR) signaling pathway - cell viability counter screen (AID 1346799; calls by dose curve; note: nearly all actives have a fitted effect of over 45% in size)
# Procedure, shortened: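 Using the same plates as the PR reporter screen, HEK293T PR-UAS-bla cells received compounds for 16 hr at 37C and were then lysed with CellTiter-Glo; luminescence was read 30 min later at room temperature.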
# [11] = qHTS assay to identify small molecule antagonists of the TGF-beta/Smad signaling pathway - cell viability counter screen (AID 1346824); note: nearly all actives have a fitted effect of over 50% in size
# Procedure, shortened: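 SBE-bla HEK 293T cells, incubated overnight, then compound plus 0.25 ng/mL TGF-beta1 (stock added) for 5 hr at 37 C. Viability was read in the same wells by CellTiter-Glo luminescence after 30 min at room temperature.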
# [12] = qHTS assay to identify small molecule agonists of the TGF-beta/Smad signaling pathway - cell viability counter screen (AID 1346829); note: top concentration of the series differs between compounds; nearly all actives have a fitted effect of over 45% in size
# Procedure, shortened: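 Same-well cytotoxicity: CellTiter-Glo added after the 2 hr room-temperature beta-lactamase substrate step, luminescence measured 30 min later; cells had 5 hr of compound at 37 C.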
# [13] = qHTS assay to identify small molecule agonists of the TGF-beta/Smad signaling pathway (AID 1346859; active = well fitted activation curve with a large enough effect in the signal ratio in the repeat runs, not every such curve was filed as active; the % refers to the signal ratio; note: series mostly up to about 77 µM)
# Procedure, shortened: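 Beta-lactamase reporter activity downstream of Smad binding elements was measured in stably transfected HEK 293T cells; compounds were incubated for 5 hr, substrate for 2 hr at room temperature.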
# [14] = target: Thyrotropin-releasing hormone receptor (Homo sapiens) (UniProt P34981); experiment: qHTS assay to identify small molecule antagonists of the thyrotropin-releasing hormone receptor (TRHR) signaling pathway (AID 1346877; active = well fitted inhibition curve with a large enough effect in the repeat runs, not every such curve was filed as active; note: series mostly up to about 51 µM)
# Chain of Thyrotropin-releasing hormone receptor (Homo sapiens) (P34981 whole entry, looked up): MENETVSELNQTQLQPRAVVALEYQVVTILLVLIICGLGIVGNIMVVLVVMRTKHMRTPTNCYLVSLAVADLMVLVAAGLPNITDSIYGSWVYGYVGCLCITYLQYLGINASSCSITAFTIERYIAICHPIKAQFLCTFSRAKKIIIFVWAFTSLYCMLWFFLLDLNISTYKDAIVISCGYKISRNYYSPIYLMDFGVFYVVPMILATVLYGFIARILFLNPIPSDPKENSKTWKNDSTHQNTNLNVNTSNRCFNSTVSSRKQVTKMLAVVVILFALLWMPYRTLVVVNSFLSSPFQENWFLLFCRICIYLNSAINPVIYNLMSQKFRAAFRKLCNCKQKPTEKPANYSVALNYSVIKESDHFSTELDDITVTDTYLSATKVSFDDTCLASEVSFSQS
# Procedure, shortened: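 Antagonist mode: after a 5 min room-temperature compound exposure, cells were stimulated with 1 nM (final) TRH. Dye-loaded TRHR-HEK293 cells were used, and calcium-dependent fluorescence was followed for 3 min, with 15-point titrations run in triplicate.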
# [15] = target: Thyrotropin-releasing hormone receptor (Homo sapiens) (UniProt P34981); experiment: qHTS assay to identify small molecule agonists of the thyrotropin-releasing hormone receptor (TRHR) signaling pathway (AID 1346891; calls by dose curve;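 note: HEK293 cells expressing TRHR with calcium dye readout; series mostly up to about 58 µM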)
# Procedure, shortened: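 Overnight-plated (18 h, 37 °C, 5% CO2) TRHR-Hek293 cells; 2 h calcium dye at 37 °C; compound in DMSO; 3-min kinetic fluorescence read.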
# [16] = target: Androgen receptor (Homo sapiens) (UniProt P10275); experiment: qHTS assay to identify small molecule agonists of the androgen receptor (AR) signaling pathway in the presence of an antagonist (AID 1259381; calls by dose curve; note: nearly all actives have a fitted effect of over 15% in size)
# Chain of Androgen receptor (Homo sapiens) (P10275 whole entry, looked up): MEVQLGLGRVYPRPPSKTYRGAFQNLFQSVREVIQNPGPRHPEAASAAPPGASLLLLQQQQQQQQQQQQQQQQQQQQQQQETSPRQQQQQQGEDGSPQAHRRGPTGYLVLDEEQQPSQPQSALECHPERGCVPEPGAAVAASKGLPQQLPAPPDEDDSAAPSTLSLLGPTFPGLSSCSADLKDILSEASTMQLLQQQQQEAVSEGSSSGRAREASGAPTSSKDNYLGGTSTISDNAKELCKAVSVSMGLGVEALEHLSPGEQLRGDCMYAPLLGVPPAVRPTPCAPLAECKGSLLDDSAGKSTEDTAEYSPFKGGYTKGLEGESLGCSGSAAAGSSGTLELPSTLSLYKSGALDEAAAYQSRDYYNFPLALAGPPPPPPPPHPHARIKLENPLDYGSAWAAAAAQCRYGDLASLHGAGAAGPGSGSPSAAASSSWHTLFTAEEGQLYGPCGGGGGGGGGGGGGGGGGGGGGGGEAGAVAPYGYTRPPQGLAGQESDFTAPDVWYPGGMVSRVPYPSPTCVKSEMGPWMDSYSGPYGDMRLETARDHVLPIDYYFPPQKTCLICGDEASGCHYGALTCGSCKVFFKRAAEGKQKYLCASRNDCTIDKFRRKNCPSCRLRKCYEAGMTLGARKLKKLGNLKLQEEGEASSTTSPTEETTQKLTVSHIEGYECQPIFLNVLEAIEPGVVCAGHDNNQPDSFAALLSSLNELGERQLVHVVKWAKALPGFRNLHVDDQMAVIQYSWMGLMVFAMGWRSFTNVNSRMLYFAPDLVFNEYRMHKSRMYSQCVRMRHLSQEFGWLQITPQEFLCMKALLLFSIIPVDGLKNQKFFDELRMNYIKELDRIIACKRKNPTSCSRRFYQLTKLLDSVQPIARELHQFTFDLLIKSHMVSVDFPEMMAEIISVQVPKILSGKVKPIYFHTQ
# Procedure, shortened: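 Agonist-mode confirmation run against 3.0 uM final nilutamide: compounds titrated at 15 concentrations onto MDA-kb2 MMTV-luciferase reporter cells. Luminescence measured with ONE-Glo following 16 hr incubation, 37C, 0% CO2.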
# [17] = qHTS assay to identify small molecule agonists or antagonists of the thyroid stimulating hormone receptor (TSHR) signaling pathway - wild type cell line counter screen (AID 1259384; calls by dose curve)
# Procedure, shortened: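 Wild-type Hek293 cells, 800/well, 18 h at 37C, then compound with Ro20-1724 for 30 min RT. cAMP by HTRF (cAMP-d2/anti-cAMP cryptate), 1 h RT, fluorescence read. 15 concentrations, triplicates.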
# [18] = target: Thyrotropin receptor (Homo sapiens) (UniProt P16473); experiment: qHTS assay to identify small molecule antagonists of the thyroid stimulating hormone receptor (TSHR) signaling pathway (AID 1259385; calls by dose curve; note: nearly all actives have a fitted effect of over 20% in size)
# Chain of Thyrotropin receptor (Homo sapiens) (P16473 whole entry, looked up): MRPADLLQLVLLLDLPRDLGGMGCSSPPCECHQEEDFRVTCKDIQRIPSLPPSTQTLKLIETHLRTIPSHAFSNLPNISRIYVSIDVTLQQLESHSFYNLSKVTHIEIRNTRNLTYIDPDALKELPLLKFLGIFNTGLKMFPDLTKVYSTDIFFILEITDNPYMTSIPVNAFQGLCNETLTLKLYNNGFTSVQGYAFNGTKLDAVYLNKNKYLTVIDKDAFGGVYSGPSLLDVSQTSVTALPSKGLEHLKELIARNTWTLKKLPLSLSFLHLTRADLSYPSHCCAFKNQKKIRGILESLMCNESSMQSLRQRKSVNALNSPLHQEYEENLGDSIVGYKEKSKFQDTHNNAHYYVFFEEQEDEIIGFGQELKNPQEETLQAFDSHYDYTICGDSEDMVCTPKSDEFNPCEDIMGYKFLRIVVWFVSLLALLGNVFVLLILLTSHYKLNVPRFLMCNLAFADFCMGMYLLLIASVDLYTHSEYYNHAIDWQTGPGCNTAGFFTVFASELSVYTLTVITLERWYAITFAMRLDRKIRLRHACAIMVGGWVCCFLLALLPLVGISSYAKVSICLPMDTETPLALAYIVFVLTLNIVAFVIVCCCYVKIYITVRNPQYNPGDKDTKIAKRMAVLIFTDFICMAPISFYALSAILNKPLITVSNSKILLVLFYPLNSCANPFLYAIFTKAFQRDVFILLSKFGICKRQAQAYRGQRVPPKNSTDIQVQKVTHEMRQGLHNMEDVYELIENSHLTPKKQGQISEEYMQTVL
# Procedure, shortened: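 TSHR-HEK293 cells (800/well) plated 18 h, then compounds with Ro20-1724 and TSH at 1.5 ng/mL final, 30 min at room temperature. cAMP quantified by HTRF (cAMP-d2/anti-cAMP-cryptate, 1 h); 15 concentrations in triplicate.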
smiles,measurement,setting,value
O=C1CCC(=O)O1,Potency,[1],inactive
same,Potency,[2],inactive
same,Potency,[3],inactive
same,Potency,[4],inactive
same,Potency,[5],inactive
same,Potency,[6],inactive
same,Potency,[7],inactive
same,Potency,[8],inactive
same,Potency,[9],inactive
same,Potency,[10],inactive
same,Potency,[11],inactive
same,outcome,[12],inactive
same,Potency,[13],inactive
same,outcome,[14],inactive
same,Potency,[15],inactive
COc1ccc(S(=O)(=O)N2C(=O)[C@@](c3ccccc3OC)(N3C[C@H](O)C[C@H]3C(=O)N(C)C)c3cc(Cl)ccc32)c(OC)c1,Potency,[1],15.4 µM (active)
same,Potency,[2],54.5 µM (active)
same,Potency,[16],inactive
same,Potency,[4],inactive
same,Potency,[5],inactive
same,Potency,[17],inactive
same,Potency,[18],inactive
same,Potency,[6],27.3 µM (active)
same,Potency,[8],54.5 µM (active)
same,Potency,[11],inactive
same,outcome,[12],inactive
same,outcome,[14],inactive
same,Potency,[15],inactive
CC(C)=CCC/C(C)=C/CC/C(C)=C/CO,Potency,[1],43.3 µM (active)
same,Potency,[2],inactive
same,Potency,[4],inactive
same,Potency,[17],inactive
same,Potency,[18],inactive
same,Potency,[6],inactive
same,Potency,[7],inactive
same,Potency,[9],inactive
same,Potency,[10],inactive
same,Potency,[11],inactive
same,outcome,[12],inactive
same,Potency,[13],inactive
same,outcome,[14],inactive
same,Potency,[15],inactive
CN(C)c1ccc(/C=C/c2ccc([N+](=O)[O-])cc2)cc1,"activity change, negative = inhibition",[1],48% [at 8.39 µM]
same,"activity change, negative = cytotoxicity",[2],4.91% [at 8.39 µM]
same,"activity change, negative = cytotoxicity",[3],-2.6% [at 8.39 µM]
same,"activity change, negative = cytotoxicity",[4],-2.95% [at 8.39 µM]
same,cAMP activity change,[17],"6.39% [at 8.39 µM, hits give high values]"
same,"activity change, negative = inhibition",[18],-4.14% [at 8.39 µM]
same,"activity change, negative = cytotoxicity",[6],3.06% [at 8.39 µM]
same,"activity change, negative = inhibition",[8],-17.2% [at 8.39 µM]
same,"activity change, negative = cytotoxicity",[9],-5% [at 8.39 µM]
same,"activity change, negative = cytotoxicity",[10],-0.149% [at 8.39 µM]
same,"viability change, negative = cytotoxic",[11],-3.22% [at 6.97 µM]
same,"activity change, negative = cytotoxicity",[12],8.79% [at 6.97 µM]
same,activation,[13],-9.78% [at 6.97 µM]
same,"activity, negative = inhibition",[14],-0.61% [at 4.65 µM]
same,activation,[15],0.993% [at 5.23 µM]
CCC(C)O (stereo not given),Potency,[1],inactive
same,Potency,[2],inactive
same,Potency,[3],inactive
same,Potency,[4],inactive
same,Potency,[17],inactive
same,Potency,[18],inactive
same,Potency,[6],inactive
same,Potency,[8],inactive
same,Potency,[9],inactive
same,outcome,[12],inactive
same,Potency,[13],inactive
same,outcome,[14],inactive
same,Potency,[15],inactive
CCCCCCc1ccc(-c2ccc(C#N)cc2)cc1,Potency,[1],inactive
same,Potency,[2],inactive
same,Potency,[4],inactive
same,Potency,[17],inactive
same,Potency,[18],inactive
same,Potency,[6],inactive
same,Potency,[8],21.3 µM (active)
same,Potency,[9],inactive
same,outcome,[12],inactive
same,Potency,[13],inactive
CC(=O)[O][Al],Potency,[1],inactive
same,Potency,[2],inactive
same,Potency,[3],inactive
same,Potency,[4],inactive
same,Potency,[17],inactive
same,Potency,[6],inactive
same,Potency,[7],inactive
same,Potency,[9],inactive
same,Potency,[10],inactive
same,Potency,[11],inactive
same,outcome,[12],inactive
same,Potency,[13],inactive
CCCCCCCC#N,Potency,[1],30.6 µM (active)
same,Potency,[2],inactive
same,Potency,[3],inactive
same,Potency,[4],inactive
same,Potency,[17],inactive
same,Potency,[18],inactive
same,Potency,[6],inactive
same,Potency,[7],inactive
same,Potency,[9],inactive
same,Potency,[11],inactive
same,outcome,[12],inactive
same,outcome,[14],inactive
same,Potency,[15],inactive
COC(=O)c1ccc(I)cc1S(=O)(=O)NC(=O)Nc1nc(C)nc(OC)n1,Potency,[1],inactive
same,Potency,[2],inactive
same,Potency,[3],inactive
same,Potency,[4],inactive
same,Potency,[17],inactive
same,Potency,[18],inactive
same,Potency,[6],inactive
same,Potency,[7],inactive
same,Potency,[8],inactive
same,Potency,[9],inactive
same,Potency,[10],inactive
same,outcome,[12],inactive
same,Potency,[13],inactive
same,outcome,[14],inactive
same,Potency,[15],inactive
